Assay [1] in a line: circadian clock period modulators, cell-based, LOPAC library, luminescence reporter (AID 2774; call rule not given here;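 further: values are relative to mean of DMSO wells on each plate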). As to conditions: circadian reporter cells, at 7 µM, actives lie on both sides.
The subject of assay [2] is Hepatitis C virus NS3 helicase. Nature of the assay: HCV NS3 helicase inhibitors, primary screen, biochemical, fluorescence polarization, LOPAC1280 library (AID 687035; in the data active means inhibition above about 37%). The settings on record: Purified HCV NS3 helicase, Cy5-dT15 ssDNA binding fluorescence polarization; stronger effect = higher value; concentration not given here. A general note: Fluorescence polarisation rises when a labelled molecule tumbles more slowly, as on binding a larger partner.

A short description of assay [3]: Cy5 fluorescence quenching or enhancement artefacts, artefact control for HCV NS3 helicase inhibitor project, biochemical, LOPAC1280 (AID 687037; call rule not given here). The settings on record: Cy5-DNA-NS3h complex fluorescence interference counterscreen.
Assay [4] can be described thus: phospholipid biosynthesis inhibitors in animal cells, primary screen, cell-based, LOPAC library, screen 4 (AID 1347384; call rule not given here). As to conditions: phospholipid biosynthesis inhibition screen, at 10 µM.
Assay [5] can be described thus: modifiers of HSF1 nuclear foci, imaging, Selleck Cancer Library (AID 1347162; in the data active means plate-normalised HSF1 focus index below about 0.46). As to conditions: human cells, at 10 µM; SSMD: measured here: HSF1 foci SSMD mean; cell count: measured here: cell number; plate-normalised HSF1 focus index: stronger effect = lower value.
The nature of assay [6]: LFS_MB_P medulloblastoma growth inhibition, cell-based, chromothripsis tumors, cisplatin or BGB combos (AID 1671449).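 Further: cells exposed for 96 hours; 0% = vehicle DMSO and 100% = killing by high DMSO.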 As to conditions: LFS_MB_P medulloblastoma cells.
Assay [7] in a line: HDN33 neuroblastoma growth inhibition, cell-based, chromothripsis tumors, cisplatin or BGB combos (AID 1671450).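 Further: cells exposed to compound for four days; 0% = vehicle DMSO and 100% = cell killing by high DMSO.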 The settings on record: HDN33 neuroblastoma cells, stronger effect = higher value.
A short description of assay [8]: ICB984 medulloblastoma cell growth inhibition, synergistic combos for chromothripsis tumors, cisplatin or BGB combos (AID 1671451; call rule not given here;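 further: cells exposed for 96 hours before readout; 0% = vehicle DMSO and 100% = killing by high DMSO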). As to conditions: ICB984 medulloblastoma cells, drug combinations, stronger effect = higher value.
The nature of assay [9]: LFS_MB_1R medulloblastoma cell growth inhibition, synergistic combos for chromothripsis tumors, cisplatin or BGB combos (AID 1671452).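 Further: cells exposed for 96 hours before readout.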 The settings on record: LFS_MB_1R medulloblastoma cells, stronger effect = higher value.
A short description of assay [10]: HTB85 osteosarcoma cell growth inhibition, synergistic combos for chromothripsis tumors, BGB or cisplatin IC20 combos (AID 1671453).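 Further: cells exposed for 96 hours before readout; 0% = vehicle DMSO and 100% = high DMSO killing control.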 The settings on record: HTB85 osteosarcoma cells, drug combinations, stronger effect = higher value.
Assay [11] in a line: CRL2098 osteosarcoma cell growth inhibition, synergistic combos for chromothripsis tumors, BGB or cisplatin IC20 combos (AID 1671454).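 Further: cells exposed for 96 h before readout; 0% = vehicle DMSO and 100% = killing by high DMSO.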 The settings on record: CRL2098 osteosarcoma cells, drug combinations, stronger effect = higher value.
Assay [12] can be described thus: MDA-MB-436 breast carcinoma cell growth inhibition, synergistic combos for chromothripsis tumors, BGB or cisplatin combos (AID 1671458; call rule not given here;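 further: cells exposed for 96 hours; 0% = vehicle DMSO and 100% = killing by high DMSO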). The settings on record: MDA-MB-436 breast carcinoma growth inhibition, drug combinations, stronger effect = higher value.
The nature of assay [13]: growth inhibition of BT084 medulloblastoma cells, cell-based, ICGC_MB145, cisplatin and BGB IC40 combos (AID 1671461).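 Further: cells exposed to drugs for 96 hours; 0% = vehicle DMSO and 100% = high DMSO full killing control.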 As to conditions: drug combinations, stronger effect = higher value.
Assay [14] in a line: growth inhibition of RCMB18 medulloblastoma cells, cell-based, cisplatin and BGB IC40 combos (AID 1671462).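 Further: cells exposed to compound for four days.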 The settings on record: stronger effect = higher value.
A short description of assay [15]: growth inhibition of CRL1545 osteosarcoma cells, cell-based, cisplatin and BGB IC20 combos (AID 1671464).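 Further: cells exposed to compound for 96 hours before readout; 0% = vehicle DMSO and 100% = high DMSO killing control.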 The settings on record: stronger effect = higher value.
The mark [16] stands for this setting: measured here: combination with BGB IC40, at 0.05 µM.
Setting [17] is: measured here: with BGB IC20 combination, at 0.5 µM.
Where [18] appears, read: measured here: with cisplatin IC20 combination, at 0.5 µM.
The mark [19] stands for this setting: measured here: combination with cisplatin, at 0.5 µM.

Values joined by “and” are separate entries in the source; they are usually repeats but may differ in a detail not shown here. Equal values may be shown once. Active and inactive are the calls of the source. Unless noted, no stated cut-off is given here; in the data, active means inhibition above about 80%; inactive means the rest.

The record followed here is PubChem BioAssay.

Usually inhibition stands for the relative decrease from the control value, in per cent. Take `C[N+](C)(C)CCCCCCCCCC[N+](C)(C)C`: the period change in [1] was 0.03 h (inactive). In assay [2], the inhibition was 2% (inactive). The fluorescence ratio (interference) in assay [3] is 1 (inactive). Also, the result in [4] was inactive.

`CC1=C(/C=C/C(C)=C/C=C/C(C)=C/C(=O)Nc2ccc(O)cc2)C(C)(C)CCC1`: the period change in [1] was -0.145 h (inactive). Moreover, the inhibition in [2] is -3% (inactive). For the same compound, the fluorescence ratio (interference) in [3] is 1 (inactive). Also, in assay [5], the SSMD is -4.16, the cell count was found to be 7280 and the plate-normalised HSF1 focus index is 0.851 (inactive). For the same compound, the compound was classed as active in assay [4].

`Nc1nc(Cl)nc2c1ncn2[C@@H]1O[C@H](CO)[C@@H](O)[C@@H]1F`: the SSMD in [5] is -4.45. In [5], this compound yielded a cell count of 7490. The plate-normalised HSF1 focus index in assay [5] was 0.84 (inactive). Further, the inhibition in [6] (at 0.5 µM, stronger effect = higher value) was -3.9% (inactive) and -14.3% (inactive); in assay [6] (measured here: combination with BGB IC20, at 0.005 µM) it was -8.83% and 6.96%; in [6] (measured here: combination with BGB IC40, at 0.005 µM), -20.3% and 1.78%; in [6] (setting [16]) it was -15.7% and -36.2%; in assay [6] (measured here: combination with cisplatin, at 0.5 µM, stronger effect = higher value), -5.98% and 57.4%; in [6] (measured here: combination with cisplatin, at 5 µM, stronger effect = higher value), 71.4% and 96.1%. For the same compound, the inhibition in assay [7] (BGB combo, at 5 µM) was 93.3% and 87.1%; in assay [7] (at 0.5 µM), 73.2% (inactive) and 66.1% (inactive); in assay [7] (cisplatin combo, at 5 µM), 95.5% and 89.7%; in assay [7] (setting [17]) it was 77.5% and 72.5%; in [7] (setting [18]), 73.9% and 60.5%; in [7] (single agent, at 5 µM), 90.8% and 89.8%. The inhibition in assay [8] (BGB IC20 combo, at 0.005 µM) is -17.9% and 1.1%; in assay [8] (BGB IC40 combo, at 0.005 µM) it was -37% and -3.72%; in assay [8] (BGB IC40 combo, at 0.05 µM) it was 35.1% and 25%; in assay [8] (at 0.5 µM), -24.6% (inactive) and -23.6% (inactive); in assay [8] (cisplatin combo, at 0.05 µM), 35.1% and 22.3%; in assay [8] (cisplatin combo, at 0.5 µM) it was -35.6% and 1.18%. Besides, the inhibition in assay [8] (cisplatin combo, at 5 µM) was 0.299% and -46.4%; in assay [8] (measured here: 5 uM single agent, at 5 µM), -18.8% and -11.5%; in [9] (at 0.5 µM), -12.4% (inactive) and -0.15% (inactive); in assay [9] (setting [16]) it was -16.1% and -38.3%; in assay [9] (setting [19]) it was 76.7% and 60.5%; in assay [9] (measured here: combination with cisplatin, at 5 µM), 89.1% and 86.1%. Also, the inhibition is 75.4% (inactive) and 77.9% (inactive) in assay [10] (at 0.5 µM); 66.7% and 73.9% in [10] (measured here: with BGB IC20, at 0.5 µM); 95.1% and 90.7% in [10] (measured here: with BGB IC20, at 5 µM); 78% and 76.7% in assay [10] (measured here: with cisplatin IC20, at 0.5 µM); 97.1% and 95.9% in assay [10] (measured here: with cisplatin IC20, at 5 µM); 96.4% in [10] (single agent, at 5 µM). The inhibition in assay [11] (at 0.5 µM) is 79.4% (inactive) and 75.9% (inactive); in assay [11] (measured here: combination with BGB at IC20, at 0.5 µM), 67.5% and 66%; in assay [11] (measured here: combination with cisplatin at IC20, at 0.5 µM), 88.5% and 80.9%; in [12] (at 0.5 µM) it was 45.3% (inactive) and 53.2% (inactive); in [12] (measured here: BGB combination, at 0.5 µM), 39.5% and 52%; in [12] (measured here: BGB combination, at 5 µM), 65.6% and 67.5%. In addition, the inhibition was 40.6% and 46.8% in assay [12] (measured here: cisplatin combination, at 0.5 µM); 87% and 90.6% in [12] (measured here: cisplatin combination, at 5 µM); 25.8% (inactive) and 24.8% (inactive) in [13] (at 0.5 µM); 61.9% and 62.5% in assay [13] (cisplatin combination, at 0.5 µM); 70.1% and 80% in [13] (cisplatin combination, at 5 µM); -13.2% and 17.9% in assay [13] (measured here: BGB IC40 combination 0.05 uM, at 0.05 µM). In addition, the inhibition in [13] (single agent, at 5 µM) was -3.16% and -6.18%; in [14] (at 0.5 µM) it was 16.9% (inactive) and 18.5% (inactive); in assay [14] (cisplatin combo, at 5 µM), 84.3% and 94.2%; in assay [14] (measured here: BGB IC40 combination, at 0.05 µM) it was -16.1% and -7.68%; in [14] (setting [19]) it was 83.1% and 66%; in assay [14] (single agent, at 5 µM) it was 9.06% and 45.4%. In addition, the inhibition in assay [15] (at 0.5 µM) is 7.42% (inactive) and 10.4% (inactive); in assay [15] (setting [17]) it was 24% and 34.6%; in assay [15] (setting [18]) it was -0.869% and -3.42%; in [15] (single agent, at 0.05 µM), 30.6% and -23.9%; in [15] (single agent, at 5 µM), 97.1% and 92.1%.
